The sample as a whole holds a higher share of hits than the screen did.
Pf Dd2 growth = qHTS Primary assay for Inhibitors of Plasmodium falciparum Dd2 growth in vitro; Potency, µM (highest dose often 28.9 µM), without a hit: at the top dose activity, negative = inhibition, hits mostly inhibitors; P. falciparum Dd2 growth, SYBR Green, 72 h; 120,000 tested, 4.3% active; active = well fitted inhibition curve with a large enough effect;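 note: plate controls were DMSO vehicle for no effect and reference drug for full effect; nearly all actives have a fitted effect of over 65% in size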
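Infected erythrocytes (Dd2, 0.3% parasitemia, 2.5% hematocrit final) are added to compound in RPMI-1640/Albumax II medium, grown 72 h at 37C in low oxygen, then lysed with saponin/Triton-X containing SYBR Green and read by fluorescence.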
Starred values were filed as active, the others as inactive; i = inactive; [ ] = remark or other dose. Potency is the fitted concentration of half-maximal effect.

SMILES	Pf Dd2 growth
COc1cc(OC)cc(OCC2CN(Cc3cccc(C(F)(F)F)c3)C(=O)c3c(ccnc3-c3ccc(OCC(=O)O)cc3)O2)c1 (stereo not drawn)	-8.5%
COc1ccc(-c2cc([C@H]3CN4CC[C@H]3C[C@@H]4CNC(=O)c3ccc(C)cc3)n(C)n2)cc1OC	-8.8%
Cc1cn2nc(C(=O)N3CCCCC3)cc2c(N(C)Cc2ccccc2)n1	7.08µM*
Cc1cc(C)cc(NC(=O)Cn2c(=O)n(CC(=O)NCCc3ccccc3)c(=O)c3ccccc32)c1	6.2%
Cc1ccc(C(=O)N2CCCCCCNC(=O)[C@@H]3C[C@@H](c4nc(Cc5ccccc5)no4)C[C@@H]32)cn1	i
Cc1ccc(NC(=O)CCSc2nc(-c3ccco3)cc(C(F)(F)F)n2)cc1F	0.794µM*
Nc1ccsc1C(=O)N1CCC2(CCC(=O)N(CC3CCCO3)C2)CC1 (stereo not drawn)	-11.6%
COCCN1CC(Cc2ccccc2C(=O)NC(C)C)CC1=O (stereo not drawn)	-1.9%
CC(=O)NCCNC(=O)[C@H]1CN2CCC1C[C@@H]2Cn1cc(CN(C)Cc2ccccc2)nn1 (stereo partly drawn)	6.5%
CCNC(=O)NC[C@H]1C[C@@H]2CCN1C[C@@H]2c1cc(-c2ccc(N(C)C)cc2)nc(C)n1	-4.3%[44.1 µM]
COc1ccc(Cn2c(C3CCN(C(=O)Cc4cccc(C)c4)CC3)n[nH]c2=O)cc1	-4.5%
COc1ccc(C2C=C(c3ccccc3)Nc3nc(NC(C)=O)nn32)cc1 (stereo not drawn)	-29.9%
CC1(COc2ccccc2)COc2ccc(C(=O)NCc3cccnc3)cc2N1 (stereo not drawn)	-20.4%[44.1 µM]
Cc1ccc(-c2nnc(SCCOc3ccccc3)o2)cc1	6.2%
O=C1NC(=NC2CCCCC2)C2(CCCN(Cc3ccsc3)C2)N1c1cc(F)cc(F)c1 (stereo not drawn)	7.94µM*
Cc1nc2ncnn2c(C)c1CCC(=O)N1CCN(c2cccc(Cl)c2)CC1	7.2%
CN(C)C1CCN(c2ccc(C(=O)N3CCC(N4CCOCC4)CC3)cn2)C1 (stereo not drawn)	1.6%
CC(C)c1noc(C2CCCNCCC(=O)NCC2)n1 (stereo not drawn)	i
CC(=O)N1CCC2(CC1)CN(C(=O)CCC(=O)O)Cc1ccccc1O2	19.7%
Cc1nc(-c2cccs2)cc([C@H]2CN3CC[C@H]2C[C@@H]3CO)n1	11.2µM*
COCCCNc1nc2c([S+](=O)([O-])c3ccc(OC)cc3)nnn2c2ccccc12	-18.8%
COCCNc1ncnc2c1CN(C1CCNC1)C(=O)CN2C (stereo not drawn)	9.5%
CN(Cc1ccccc1)Cc1cn(C[C@H]2CC3CCN2C[C@@H]3C(=O)NCc2ccc(F)cc2)nn1 (stereo partly drawn)	10µM*
O=C1OCC2(CCN(Cc3ccn[nH]3)C2)N1Cc1ccccc1 (stereo not drawn)	-9.3%[44.1 µM]
NCc1ccccc1-c1cnc2ccccc2c1	10µM*
SMILES	Pf Dd2 growth
CCc1nc2c(c(-c3ccc(Cl)cc3)n1)CN(C(=O)C1CCCC1)CC2	i
Cc1ccccc1CN1C(=O)c2ccccc2S(=O)c2ccc(C(=O)NCc3ccccc3)cc21 (stereo not drawn)	i
O=C1NCc2ccccc2CC12CCCN(Cc1cc(F)ccc1O)C2 (stereo not drawn)	8.91µM*
COCCNC(=O)C1COC2(CCN(C(=O)c3ccc(F)cc3)CC2)N1C(=O)c1cccc(C)c1 (stereo not drawn)	-22.0%
O=C(CC1CCCCC1)Nc1cccc(-c2nnc3n2CCCC3)c1	-7.2%
CCCNC(=O)Cc1ccc(N(Cc2ccc(OC)cc2)C(=O)c2ccco2)cc1	i
CC1=C(c2ccc(C)c(C)c2)S(=O)(=O)N=C1N1CCC(C(=O)N2CCC(C(N)=O)CC2)CC1	i
N#Cc1ccc(CN2C[C@@H](CO)[C@H](NC(=O)c3ccccc3)C2)cc1	-23.1%
O[C@H]1[C@H](NCc2ccc(-c3ccccc3)cc2)[C@H]2CO[C@H](O2)[C@@H]1Sc1ccccc1	-28.9%[44.1 µM]
COC(=O)c1scc(-c2ccc(C)cc2)c1S(=O)(=O)N1CCN(c2ccccc2F)CC1	11.2µM*
COc1cc(CN2CCN(Cc3ccc(-n4cccn4)cc3C)CC2CCO)cc(OC)c1 (stereo not drawn)	-10.8%
O=C(Cc1cccnc1)N1[C@H]2CC[C@@H]1c1cnc(-c3ccc(F)cc3)nc1C2	-14.9%
COc1cc(=O)n2c(c1C(=O)Nc1ccc(C(C)C)cc1)CCCC2	-21.1%
O=C1NCc2ccccc2CC12CCCN(Cc1ccnc3ccccc13)C2 (stereo not drawn)	-21.9%
CCOc1ccc(CN2C(=O)c3ccccc3Sc3ccc(C(=O)OC)cc32)cc1	15.9%
CCOc1ccc(C(=O)Nc2ccc3nc(Nc4cccc(C(F)(F)F)c4)cc(C)c3c2)cc1OCC	3.16µM*
COCCOCC(=O)NCCc1noc(-c2ccccc2)n1	-6.3%
Cc1cc(C)n(CCCC(=O)N2C[C@H](CO)C[C@H](CN(C)C)C2)n1	-3.4%
O=C(Nc1cccc(Cl)c1Cl)c1ccc2c(c1)N(Cc1cccc(Cl)c1)C(=O)c1ccccc1S2(=O)=O	5.62µM*
COc1cc(SC)ccc1C(=O)N[C@H]1C[C@H]2C(=O)Nc3ccc(-c4ccc5c(c4)OCO5)cc3C(=O)N2C1	-19.9%
Cc1ccc(CN2C(=O)c3ccccc3Sc3ccc(C(=O)NCCCN4CCOCC4)cc32)cc1	i
CC(C)C1=NOC2(CCN([S+](=O)([O-])c3cccs3)C2)C1 (stereo not drawn)	8.7%
CC1(C)C(=O)Nc2ccc(S(=O)(=O)N3CCC(c4noc(-c5cccnc5)n4)C3)cc21 (stereo not drawn)	i[5.79 µM]
O=C(CN1C(=O)CCC1=O)N1CCCCCCn2c(nnc2-c2ccc(F)cc2)CC1	i
COc1ccc(OCC(=O)NCC(c2ccc(OC)cc2)N2CCCCC2)cc1 (stereo not drawn)	8.91µM*
SMILES	Pf Dd2 growth
CN(C)c1cc(N2CCCC(NC(=O)c3cccn3C)C2)ncn1 (stereo not drawn)	34.2%[5.79 µM]
COc1ccc(C(CNC(=O)c2oc3ccccc3c2C)N2CCCCC2)cc1 (stereo not drawn)	23.7%
FC(F)(F)c1ccc(N2C3CCC2CN(Cc2ccc(-c4ccccc4)cc2)C3)cc1	i
Cc1noc(C)c1[S+](=O)([O-])N1CCc2nc(C(C)C)nc(-c3ccc(Cl)cc3)c2C1	i
CC1CCN(CCCNC(=O)CN2C(=O)CSc3ccc(S(=O)(=O)N4CCC(C)CC4)cc32)CC1	8.91µM*
Cn1nc(-c2ccc3ccccc3c2)cc1[C@H]1CN2CC[C@H]1C[C@@H]2CNC(=O)Nc1ccccc1	i
O=C(Nc1ccc(Cl)cc1)N1CCn2c(nnc2-c2ccccc2)C1	-21.8%
COc1ccc(NC(=O)O[C@@H]2CO[C@H]3[C@@H]2OC[C@@H]3NC(=O)Nc2ccc(C(C)C)cc2)cc1	i
Cc1c(C(=O)OC(C)C)sc(NC(=O)C2c3ccccc3Oc3ccccc32)c1C(=O)OC(C)C	2.24µM*
O=C(Nc1ccc(-c2nc3cc(NC(=O)c4ccc(F)cc4)ccc3o2)cc1)c1ccc(F)cc1	0.6%
O=C(CC1CCCC1)N1CCC(N2C(=O)C(O)C23CCCCC3)CC1 (stereo not drawn)	-7.5%
CC1=C[C@@H](CNC(=O)NC2CCCCC2)[C@H](C(C)C)C[C@H]1Cc1nc2ccc(C)cc2[nH]1	-18.5%[44.1 µM]
Cc1ccc(CC(=O)N2CCC(c3n[nH]c(=O)n3-c3ccccc3)CC2)cc1	i
CN(Cc1ccccc1)C(=O)C[C@@H]1c2nc(NC(=O)CC(C)(C)C)sc2C[C@@H]2[C@](C)(CO)[C@H](O)CC[C@]21C	i

Assay outcomes: PubChem BioAssay, National Center for Advancing Translational Sciences (NCATS)
